Experiment in all cases: NCI-60 one-dose screen, 48 h (100 = growth as untreated, 0 = no growth, -100 = all killed)
For one assay, the system named is HCT-15 colon. The settings on record: 10 µM.
A further assay has as its system HT29 colon. The settings on record: 10 µM.
The subject of a further assay is SNB-75 CNS. The settings on record: 10 µM.
Another assay has as its system SNB-19 CNS. The settings on record: 10 µM.
A further assay relates to U251 CNS. The settings on record: 10 µM.
Another assay has as its system PC-3 prostate. To be noted: 10 µM.
The subject of another assay is SK-MEL-5 melanoma. To be noted: 10 µM.
The next assay has as its system UACC-62 melanoma. To be noted: 10 µM unless noted.
The next assay has as its system LOX IMVI melanoma. The settings on record: 10 µM.
The next assay relates to SK-MEL-2 melanoma. The settings on record: 10 µM.
For the next assay, the system named is EKVX NSCLC. The settings on record: 10 µM.
In another assay the test system is SN12C renal. To be noted: 10 µM.
Another assay deals with UO-31 renal. The settings on record: 10 µM.
Another assay deals with TK-10 renal. The settings on record: 10 µM unless noted.
Another assay concerns ACHN renal. The settings on record: 10 µM.
The next assay relates to CAKI-1 renal. The settings on record: 10 µM.
A further assay concerns A498 renal. The settings on record: 10 µM.
In the next assay the test system is CCRF-CEM leukemia. The settings on record: 10 µM.
The next assay deals with MOLT-4 leukemia. The settings on record: 10 µM.
The next assay has as its system SK-MEL-28 melanoma. The settings on record: 10 µM.

Compounds without any hit were thinned out: in the full panel of roughly 83,000, 20% have a hit.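 Single-dose data. Exposure time 48 hours. Values below 10 considered active.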 Values without a mark were called inactive. Active and inactive are the calls of the source.

`Nc1nc(OCc2ccccc2)c2[nH]cnc2n1`: the growth with HCT-15 colon was 63.7%; in the assay with HT29 colon, 105%; in the assay on SNB-75 CNS, 8.69% (active); in the assay on SNB-19 CNS, 104%; in the assay on U251 CNS it was 100%; in the assay with PC-3 prostate, 84.4%. The growth in the assay with SK-MEL-5 melanoma is 94%; in the assay with UACC-62 melanoma it was 86.1%; in the assay with LOX IMVI melanoma, 83.1%; in the assay with SK-MEL-2 melanoma it was 107%; with EKVX NSCLC it was 95%; in the assay with SN12C renal it was 105%. Further, the growth in the assay with UO-31 renal was 96.9%; in the assay on TK-10 renal it was 82.1%; with ACHN renal, 73.5%; with CAKI-1 renal, 74%; with A498 renal it was 86.1%; in the assay on CCRF-CEM leukemia, 143%. Further, the growth in the assay on MOLT-4 leukemia is 73%.

Take `Nc1ccc(N=Nc2ccc(S(=O)(=O)O)cc2)c2ccccc12`: the growth in the assay with HCT-15 colon was 99.9%; in the assay with HT29 colon it was 107%; in the assay with SNB-75 CNS, 81.6%; in the assay with SNB-19 CNS it was 106%; in the assay on U251 CNS, 98.9%; in the assay on PC-3 prostate it was 87.4%. Further, the growth in the assay with SK-MEL-5 melanoma was 94.4%; with UACC-62 melanoma, 90.7%; in the assay on SK-MEL-28 melanoma, 103%; in the assay with SK-MEL-2 melanoma, 102%; with EKVX NSCLC, 89.7%; with SN12C renal, 104%. Moreover, the growth was 65.2% in the assay with UO-31 renal; 140% in the assay with TK-10 renal; 99.2% with ACHN renal; 91.5% in the assay with CAKI-1 renal; 126% in the assay with A498 renal; 102% in the assay on CCRF-CEM leukemia. In the assay on MOLT-4 leukemia, the growth is 88.9%.

Turning to `O=C(Nc1cccc(NC(=O)Nc2cc(C(F)(F)F)ccc2Cl)c1)Nc1cc(C(F)(F)F)ccc1Cl`, the growth was 20.3% with HCT-15 colon; 12.4% with HT29 colon; 16.1% with SNB-75 CNS; 36.2% with SNB-19 CNS; -17.2% (active) with U251 CNS; 1.7% (active) with PC-3 prostate. Also, the growth with SK-MEL-5 melanoma is 29.4%; with UACC-62 melanoma, 19.5%; in the assay on LOX IMVI melanoma it was 10.2%; in the assay with SK-MEL-28 melanoma it was 34.4%; in the assay on SN12C renal, 22%; in the assay on UO-31 renal, 0.156% (active). For the same compound, the growth in the assay on TK-10 renal is -13.8% (active); with ACHN renal it was 9.11% (active); in the assay with CAKI-1 renal, -2.82% (active); in the assay with A498 renal it was -3.96% (active); in the assay with CCRF-CEM leukemia, 5.91% (active); with MOLT-4 leukemia, 2.16% (active).

Regarding `CCCCN(CCCC)CCCO`, the growth in the assay with HCT-15 colon was 100%; with HT29 colon it was 126%; with SNB-75 CNS, 86.7%; in the assay on SNB-19 CNS, 112%; with U251 CNS, 116%; in the assay with PC-3 prostate, 180%. The growth in the assay on SK-MEL-5 melanoma was 104%; with UACC-62 melanoma, 106%; in the assay on LOX IMVI melanoma, 101%; in the assay on SK-MEL-28 melanoma it was 110%; in the assay on EKVX NSCLC it was 110%; in the assay with SN12C renal it was 107%. The growth is 104% in the assay with UO-31 renal; 85% with TK-10 renal; 105% with ACHN renal; 106% in the assay with CAKI-1 renal; 114% in the assay with A498 renal; 113% in the assay on MOLT-4 leukemia.

With `CC1CCC2C(C)(C)C3CC12CC1OC13C` (stereo not drawn), the growth in the assay with HCT-15 colon was 97.7%; with HT29 colon, 107%; in the assay with SNB-75 CNS, 97.5%; in the assay with SNB-19 CNS, 102%; with U251 CNS, 102%; with PC-3 prostate it was 99.5%. The growth with SK-MEL-5 melanoma is 96.9%; in the assay on UACC-62 melanoma it was 103%; in the assay with LOX IMVI melanoma it was 98.3%; in the assay on SK-MEL-28 melanoma, 103%; in the assay on SN12C renal, 97.1%; in the assay on UO-31 renal, 109%. The growth was 104% with TK-10 renal; 103% in the assay with ACHN renal; 98.5% with CAKI-1 renal; 94% in the assay on A498 renal; 112% in the assay with CCRF-CEM leukemia; 110% in the assay on MOLT-4 leukemia.

Turning to `O=[N+]([O-])c1ccc(CO)cc1`, the growth in the assay with HCT-15 colon is 98%; in the assay on HT29 colon it was 108%; in the assay on SNB-75 CNS, 108%; in the assay with SNB-19 CNS, 105%; in the assay with U251 CNS it was 105%; in the assay on PC-3 prostate, 97.2%. The growth is 101% in the assay with SK-MEL-5 melanoma; 99.1% with UACC-62 melanoma; 112% in the assay with SK-MEL-28 melanoma; 118% in the assay with SK-MEL-2 melanoma; 101% with EKVX NSCLC; 106% with SN12C renal. For the same compound, the growth is 93.5% in the assay on UO-31 renal; 99.8% in the assay on TK-10 renal; 111% in the assay on ACHN renal; 102% in the assay with CAKI-1 renal; 110% in the assay with A498 renal; 105% with CCRF-CEM leukemia. Further, the growth with MOLT-4 leukemia was 100%.

Take `CCc1nn(Cc2ccccc2)c2nc(C)c(CCc3ccccc3)c(Cl)c12`: the growth in the assay with HCT-15 colon is 98.5%; with HT29 colon it was 88.6%; in the assay on SNB-75 CNS it was 93.2%; with SNB-19 CNS, 80.2%; in the assay with U251 CNS it was 96.9%; in the assay on PC-3 prostate it was 76%. Further, the growth is 82.7% in the assay on SK-MEL-5 melanoma; 84.5% in the assay on UACC-62 melanoma; 92.6% in the assay with LOX IMVI melanoma; 107% with SK-MEL-28 melanoma; 84.3% in the assay on EKVX NSCLC; 86.1% in the assay with SN12C renal. The growth with TK-10 renal is 91.5%; in the assay on ACHN renal it was 98.4%; in the assay on CAKI-1 renal it was 67.8%; in the assay on A498 renal it was 99.1%; in the assay with CCRF-CEM leukemia, 80.1%; in the assay on MOLT-4 leukemia, 96%.

`CCC(=O)Oc1ccc(OC)cc1`: the growth is 105% in the assay on HCT-15 colon; 105% in the assay on HT29 colon; 90.7% with SNB-75 CNS; 104% in the assay with SNB-19 CNS; 98.3% in the assay with U251 CNS; 110% with PC-3 prostate. The growth with SK-MEL-5 melanoma is 107%; in the assay on UACC-62 melanoma it was 99.8%; in the assay on LOX IMVI melanoma, 105%; in the assay with SK-MEL-28 melanoma, 112%; with EKVX NSCLC, 104%; in the assay on SN12C renal, 101%. Besides, the growth in the assay with UO-31 renal was 80.9%; with TK-10 renal it was 84.4%; with ACHN renal, 101%; in the assay on CAKI-1 renal, 98.3%; with A498 renal, 101%; with CCRF-CEM leukemia, 101%. Moreover, in the assay on MOLT-4 leukemia, the growth is 92.5%.

The values above are taken from PubChem BioAssay (NCI).
